High-throughput results from PubChem BioAssay.
PREPL inhibitor – inhibits the human prolyl oligopeptidase-like enzyme; Q4J6C6; recombinant PREPL, fluorescence polarization activity-based probe; inhibition, % at 5.96 µM; actives 0.68% (n = 320,000); AID 2751; in the data active = inhibition above about 43%;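 note: 0% = enzyme with DMSO and 100% = wells lacking enzyme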
AI-2 QS mod – modulates the Vibrio harveyi AI-2 quorum sensing system. Vibrio harveyi JMH597 AI-2 luminescence/OD600 ratio, 9 h; stronger effect = lower value; strain lacks LuxN and CqsS sensors; 0 = neutral-control median. activity change, % at 7.5 µM. AID 2094. actives 0.4% (n = 300,000); in the data active = activity change below about -75%, passing the limit was not always enough; inconclusive = no clear call, values can overlap the other calls;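 note: luminescence divided by OD600 gain over 9 h not by final OD600 alone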
CHT block – inhibits the human high affinity choline transporter; B-score at 10 µM; CHT-expressing cells, membrane potential dye, choline response; stronger effect = lower value; actives 0.86% (n = 310,000); Q9GZV3;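 active = B-score over 3 SD under the library average, and starting fluorescence ratio not unusually high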;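 note: choline stimulus applied at its EC90 after an EC20 pre-addition; B-score computed on integrated fluorescence ratio after choline addition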
Target sequence (Q9GZV3 whole entry, looked up): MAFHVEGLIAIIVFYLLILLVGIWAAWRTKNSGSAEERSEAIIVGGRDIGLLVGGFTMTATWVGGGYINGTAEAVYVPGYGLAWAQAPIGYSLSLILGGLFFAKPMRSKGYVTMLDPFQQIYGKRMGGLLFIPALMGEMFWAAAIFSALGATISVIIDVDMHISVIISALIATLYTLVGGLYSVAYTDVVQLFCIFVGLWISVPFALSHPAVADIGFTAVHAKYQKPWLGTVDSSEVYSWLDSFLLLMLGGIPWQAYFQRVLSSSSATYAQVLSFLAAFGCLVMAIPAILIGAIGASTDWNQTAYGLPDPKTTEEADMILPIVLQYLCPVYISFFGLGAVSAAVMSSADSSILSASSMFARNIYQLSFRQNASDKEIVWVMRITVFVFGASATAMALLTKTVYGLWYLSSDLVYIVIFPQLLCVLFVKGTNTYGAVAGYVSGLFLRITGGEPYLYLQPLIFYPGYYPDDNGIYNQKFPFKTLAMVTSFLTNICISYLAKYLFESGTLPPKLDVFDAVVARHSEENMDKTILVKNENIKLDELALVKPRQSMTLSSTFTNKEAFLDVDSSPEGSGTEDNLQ
CHT PAM – allosteric activators of human choline transporter CHT; Q9GZV3; CHT-expressing cells, membrane potential dye, choline EC20; stronger effect = higher value; LV-AA mutant CHT in HEK293 cells; B-score at 10 µM; actives 0.49% (n = 310,000);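 active = initial fluorescence not abnormally high and integrated response B-score, plate-corrected, over 3 SD above library mean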
ALR inh – human ALR oxidase inhibition via reduced H2O2. inhibition, % (test concentration not listed). P55789. actives 3.8% (n = 290,000). AID 485317. purified ALR, DTT oxidation, H2O2 HRP-luminol luminescence;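 active = mean replicate inhibition above about 79%, with every replicate also reaching it, limit read from the data; inconclusive = only one of the two criteria met; inactive = mean below limit and not every replicate reaching it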
JMH597 growth – retest Vibrio harveyi JMH597 growth inhibition; shares compounds with AI-2 QS mod; OD600 absorbance, 9 h; lacks LuxN and CqsS sensors; growth inhibition, % at 7.5 µM; AID 2726; actives 1% (n = 750);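 active = every replicate shows growth inhibition above 50%; inconclusive = at least half, but not all, replicates pass that cutoff; inactive = fewer than half of replicates pass it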
BB721 lum counter – retest counter-screen: luminescence loss in constitutive-on quorum sensing strain BB721. shares compounds with AI-2 QS mod. Vibrio harveyi BB721 luminescence, 9 h. inhibition, % at 7.5 µM. actives 95% (n = 750);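 active = inhibition above about 80% in every replicate, not just on average, limit read from the data; inconclusive = at least half of replicates past the limit, but not all; inactive = fewer than half of replicates past the limit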
BB721 growth – retest Vibrio harveyi BB721 growth inhibition. shares compounds with AI-2 QS mod. AID 2728. growth inhibition, % at 7.5 µM. actives 3% (n = 750). OD600 absorbance, 9 h;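 active = every replicate shows growth inhibition above 50%; inconclusive = at least half but not all replicates above 50% inhibition; inactive = under half of replicates above 50% inhibition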
AI-2 QS JMH597 – Vibrio harveyi AI-2 signaling luminescence modulation – JMH597 strain, confirmation. inhibition, % at 7.5 µM. Vibrio harveyi JMH597 AI-2 quorum sensing luminescence, 9 h; luxN and CqsS knockout, AI-2 only. AID 2736. shares compounds with AI-2 QS mod. actives 97% (n = 750);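 active = every replicate shows more than 75% inhibition of signal versus neutral control wells; inconclusive = half to three quarters of replicates exceed 75% inhibition; inactive = fewer than half of replicates exceed 75% inhibition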
* marks the source's active call; other numbers are inactive results; i = inactive; ? = inconclusive; nt = no result given. This is a sample that favours compounds with a hit; in the whole collection about 5% have one here.

SMILES	PREPL inhibitor	AI-2 QS mod	CHT block	CHT PAM	ALR inh	JMH597 growth	BB721 lum counter	BB721 growth	AI-2 QS JMH597
CCCC1(c2ccccc2)NC(=O)N(CC(=O)NCc2ccc(OC)cc2)C1=O (centres undefined)	-11.5	-85.6*	i	i	-7.9	-18.0	86.1*	-4.4	91.1*
Fc1ccc(N2CN(Cc3cccnc3)CNC2=S)cc1	-11.9	30.8	i	i	nt	nt	nt	nt	nt
Cc1nn(-c2ccccc2)c(C)c1C(=O)OCC(=O)N(C)c1c(N)n(Cc2ccccc2)c(=O)[nH]c1=O	-4.4	21.4	i	i	25.4	nt	nt	nt	nt
CC(C)c1cc(-c2cc(C(=O)NCc3ccccc3)on2)nc(NCC2CC2)n1	9.6	1.5	i	i	-22.5	nt	nt	nt	nt
CN(CCO)c1c2c(nc3cc(-c4cccc(F)c4)nn13)CCCC2	42.6	19.5	i	i	-2.5	nt	nt	nt	nt
C[C@@H]1COC(=O)[C@@H](CC(=O)OC(C)(C)C)C/C=C\C[C@@H](CC(=O)NCCO)C(=O)N1	-3.9	nt	nt	nt	nt	nt	nt	nt	nt
CCC(=O)N1CCc2cc(S(=O)(=O)CCC(=O)NCc3ccc(C)cc3)ccc21	-0.3	17.5	i	i	3.5	nt	nt	nt	nt
O=C(NCc1ccccc1)c1cc(-c2cccc(O)c2)on1	4.4	-82.0*	i	i	-22.5	-15.1	88.1*	-14.1	91.9*
COCCN1C(=O)c2ccccc2C(C(=O)N2CCN(c3ccccc3)CC2)C1c1ccc(F)cc1 (centres undefined)	17.4	22.8	i	i	23.3	nt	nt	nt	nt
CC(C)(C)c1ccc(C(=O)Nc2nnc(SCC(=O)NCC3CCCO3)s2)cc1 (centres undefined)	1.0	9.6	i	i	4.1	nt	nt	nt	nt
O=C(/C=C/c1ccccc1[N+](=O)[O-])NCc1ccc(Cl)cc1	5.2	?	i	i	-1.6	-4.5	90.6*	9.8	93.2*
Cc1cccc(-n2nnc(C(=O)N3CCc4ccccc4C3)c2N)c1	-15.1	-81.9*	i	i	-0.1	38.8	92.4*	?	94.7*
CC(C)Oc1ccc(NC(=O)C2CCCNC2=O)cc1 (centres undefined)	13.8	?	i	i	-13.2	-6.5	88.6*	-2.8	92.7*
C(=C\c1ccccc1)/CSc1nnc(-c2cccnc2)o1	1.7	-89.4*	i	i	11.0	18.7	95.3*	-0.9	97.5*
CCOc1ccc(S(=O)(=O)N2CCCC(C(=O)NCc3cccnc3)C2)cc1Cl (centres undefined)	-7.5	-8.0	i	i	-4.0	nt	nt	nt	nt
O=C(/C=C/c1ccccc1[N+](=O)[O-])Oc1ccccc1	11.7	-80.6*	i	i	4.2	-8.7	79.3*	13.6	87.8*
O=C(Nc1ccc(Cl)cc1)Nn1cnc2ccccc2c1=O	6.2	-97.5*	i	i	-2.0	1.5	99.5*	-12.8	99.6*
Cc1cc2nc(CSc3ccc(Cl)cc3)cc(=O)n2[nH]1	0.3	39.9	i	i	0.3	nt	nt	nt	nt
O=C(COC(=O)/C=C/c1ccc(C(F)(F)F)cc1)NC(=O)NCc1ccco1	6.5	nt	nt	nt	60.1	nt	nt	nt	nt
c1cncc(-c2nnc(SCc3cccc4ccccc34)o2)c1	1.4	-95.6*	i	i	nt	4.8	98.6*	0.5	99.1*
O=C(NNC(=O)c1ccccc1C(F)(F)F)c1csc(N2CCOCC2)n1	10.9	5.5	i	i	2.4	nt	nt	nt	nt
CCC(C(=O)Nc1cccnc1)n1c(=O)[nH]c2ccccc2c1=O (centres undefined)	-0.8	17.3	i	i	-10.5	nt	nt	nt	nt
O=C(/C=C/c1ccccc1)NCc1ccc2c(c1)OCO2	-10.3	-94.0*	i	i	-1.6	-1.8	97.9*	1.6	98.3*
CCN(CC(=O)NCc1ccc(F)cc1)C(=O)c1ccc(Cl)cc1	-6.2	7.1	i	i	nt	nt	nt	nt	nt
NS(=O)(=O)c1cccc(NC(=O)CSc2ncnc3ccccc23)c1	19.4	-82.0*	i	i	99.3*	5.1	85.4*	7.9	91.7*
